# Measured values published in paper PMC5540273 (PLoS ONE, 2017).
# Read-outs that look alike come from different tables or passages of the source.
# Experiments:
# FGFR1 = settings: concentration: 1 μM, replicates: in singlicate; n = 1
# FGFR2 = settings: concentration: 1 μM, replicates: in singlicate; n = 1
# FGFR3 = settings: concentration: 1 μM, replicates: in singlicate; n = 1
# FGFR4 = settings: concentration: 1 μM, replicates: in singlicate; n = 1
# FGR = settings: concentration: 1 μM, replicates: in singlicate; n = 1
# FLT1 = settings: concentration: 1 μM, replicates: in singlicate; n = 1
# FLT3-autoinhibited = settings: concentration: 1 μM, replicates: in singlicate; n = 1
# FLT3 = settings: concentration: 1 μM, replicates: in singlicate; n = 1
# FLT4 = settings: concentration: 1 μM, replicates: in singlicate; n = 1
# FRK = settings: concentration: 1 μM, replicates: in singlicate; n = 1
# FYN = settings: concentration: 1 μM, replicates: in singlicate; n = 1
# GAK = settings: concentration: 1 μM, replicates: in singlicate; n = 1
# GCN2(Kin.Dom.2,S808G) = test system: T1, GCN2(Kin.Dom.2,S808G); settings: concentration: 1 μM, replicates: in singlicate; n = 1
# T1 construct: gene EIF2AK4
# GRK1 = settings: concentration: 1 μM, replicates: in singlicate; n = 1
# GRK2 = test system: T2, GRK2; settings: concentration: 1 μM, replicates: in singlicate; n = 1
# T2 construct: gene ADRBK1
# GRK3 = test system: T3, GRK3; settings: concentration: 1 μM, replicates: in singlicate; n = 1
# T3 construct: gene ADRBK2
# GRK4 = settings: concentration: 1 μM, replicates: in singlicate; n = 1
# GRK7 = settings: concentration: 1 μM, replicates: in singlicate; n = 1
# GSK3A = settings: concentration: 1 μM, replicates: in singlicate; n = 1
# GSK3B = settings: n = 1
# [1] = concentration: 1 μM, replicates: in singlicate
# 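Also: KINOMEscan kinase panel screen.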
smiles,measurement,setting,value
O=C(Nc1n[nH]c2cc(-c3ccoc3)ccc12)C1CC1 [SB-738481],%Inh,FGFR1,0%
same,%Inh,FGFR2,0%
same,%Inh,FGFR3,7%
same,%Inh,FGFR4,0%
same,%Inh,FGR,22%
same,%Inh,FLT1,27%
same,%Inh,FLT3-autoinhibited,17%
same,%Inh,FLT3,91.8%
same,%Inh,FLT4,0%
same,%Inh,FRK,0%
same,%Inh,FYN,0%
same,%Inh,GAK,2%
same,%Inh,"GCN2(Kin.Dom.2,S808G)",0%
same,%Inh,GRK1,18%
same,%Inh,GRK2,0%
same,%Inh,GRK3,0%
same,%Inh,GRK4,44%
same,%Inh,GRK7,9%
same,%Inh,GSK3A,92.7%
same,%Inh,GSK3B; 1 µM,54%
CN(c1ccc(NC(=O)Nc2cc(C(F)(F)F)ccc2F)cc1)c1ccnc(Nc2ccc(S(N)(=O)=O)cc2)n1 [GW809893],%Inh,FGFR1,76%
same,%Inh,FGFR2,70%
same,%Inh,FGFR3,22%
same,%Inh,FGFR4,14%
same,%Inh,FGR,94.7%
same,%Inh,FLT1,98.3%
same,%Inh,FLT3-autoinhibited,82%
same,%Inh,FLT3,98.6%
same,%Inh,FLT4,99.8%
same,%Inh,FRK,99%
same,%Inh,FYN,83%
same,%Inh,GAK,0%
same,%Inh,"GCN2(Kin.Dom.2,S808G)",0%
same,%Inh,GRK1,17%
same,%Inh,GRK2,13%
same,%Inh,GRK3,0%
same,%Inh,GRK4,25%
same,%Inh,GRK7,6%
same,%Inh,GSK3A,68%
same,%Inh,GSK3B; [1],12%
O=C(Nc1cccc(-c2nn3ncccc3c2-c2ccnc(Nc3ccccc3)n2)c1)c1c(F)cccc1F [GSK198271],%Inh,FGFR1,0%
same,%Inh,FGFR2,7%
same,%Inh,FGFR3,3%
same,%Inh,FGFR4,14%
same,%Inh,FGR,97.2%
same,%Inh,FLT1,98.4%
same,%Inh,FLT3-autoinhibited,0%
same,%Inh,FLT3,72%
same,%Inh,FLT4,77%
same,%Inh,FRK,89%
same,%Inh,FYN,85%
same,%Inh,GAK,31%
same,%Inh,"GCN2(Kin.Dom.2,S808G)",33%
same,%Inh,GRK1,0%
same,%Inh,GRK2,0%
same,%Inh,GRK3,0%
same,%Inh,GRK4,1%
same,%Inh,GRK7,0%
same,%Inh,GSK3A,16%
same,%Inh,GSK3B; [1],14%
Clc1ccc(-c2nn3ncccc3c2-c2ccnc(Nc3ccc4c(c3)OCCO4)n2)cc1 [GW829116],%Inh,FGFR1,0%
same,%Inh,FGFR2,0%
same,%Inh,FGFR3,0%
same,%Inh,FGFR4,0%
same,%Inh,FGR,75%
same,%Inh,FLT1,54%
same,%Inh,FLT3-autoinhibited,0%
same,%Inh,FLT3,59%
same,%Inh,FLT4,35%
same,%Inh,FRK,0%
same,%Inh,FYN,0%
same,%Inh,GAK,68%
same,%Inh,"GCN2(Kin.Dom.2,S808G)",6%
same,%Inh,GRK1,0%
same,%Inh,GRK2,0%
same,%Inh,GRK3,0%
same,%Inh,GRK4,0%
same,%Inh,GRK7,0%
same,%Inh,GSK3A,24%
same,%Inh,GSK3B; [1],0%
